About 3,200 (25%) of roughly 13,000 compounds showed an effect of 50% or more. The list shows a part of the results.
Test system: P. falciparum stage V gametocytes
Parameters: BacTiter-Glo ATP luminescence viability of purified stage V gametocytes in 384-well plates, per cent inhibition versus DMSO
Conditions: 48 h, 5 µM; inhibitor

Row | Compound | % Inhibition [%]
1 | CCOC(=O)c1c(CN2CCCC2)n(-c2ccccc2)c2cc(Br)c(O)cc12 [TCMDC-124122] | -23.97
2 | CC(=O)Nc1ccc(S(=O)(=O)Nc2ccc(Nc3nc(C)cc(N(C)C)n3)cc2)cc1 [TCMDC-124951] | -47.31
3 | CC(=O)Nc1ccc(CNCCc2ccc(NC(=O)c3cc(Cl)cc(Cl)c3)cc2)cc1 [TCMDC-140678] | 2.681
4 | CCCCn1c(-c2ccco2)nc2c(c(=O)c3ccccc3n2C)c1=O [TCMDC-124920] | 70.03
5 | c1cncc(CCNCc2cccc(-c3csc(-c4nc5ccccc5[nH]4)c3)c2)c1 [TCMDC-132878] | -19.07
6 | Cc1[nH]c(C)c(-c2ccc(Nc3ccc(C(F)(F)F)cn3)cc2)c(=O)c1Br [TCMDC-135546] | 74.1
7 | CC(Cc1ccc(OCC(=O)NCC2CCN(CCc3cccc(Cl)c3)CC2)cc1)NCCc1cccc(Cl)c1 (stereo not shown) [TCMDC-139834] | 46.25
8 | COc1ccc(Nc2ncc(C#N)c(Nc3ccccc3C(N)=O)n2)cc1N1CCN(C)CC1 [TCMDC-134117] | -97.62
9 | Cc1[nH]c(C)c(-c2ccc(C(F)(F)F)cc2)c(=O)c1Br [TCMDC-137429] | 90.2
10 | FC(F)(F)c1ccc2[nH]c(-c3ccc(-c4ccc(CN5CCN(c6ccncc6)CC5)cc4)s3)nc2c1.O=C(O)C(F)(F)F [TCMDC-132920] | -8.718
11 | Cc1cc(N[C@@H](CC(C)C)C(=O)NCc2cccc(F)c2)nc(NCCc2ccccc2)n1 [TCMDC-134870] | 54.62
12 | Cc1c(CC(=O)N(C)C2CCN(CCCCCNC(=O)/C=C/c3ccc(Cl)c(Cl)c3)CC2)sc2ccc(Cl)cc12 [TCMDC-139994] | -4.891
13 | N#Cc1ccc2c(c1)CCN(CCC1CCC(NC(=O)/C=C/c3cccc4ccccc34)CC1)CC2 (stereo not shown) [TCMDC-139777] | -39.21
14 | COc1cccc(-c2csc(C(=O)NCC3CCN(Cc4ccc(C(C)C)cc4)C3)c2)c1 (stereo not shown) [TCMDC-134439] | 107.3
15 | COc1ccc(NC(=O)CSc2nc(-c3ccccc3Cl)ns2)cc1OC [TCMDC-125346] | 40.34
16 | Cc1cccc2[nH]c(-c3ccc(-c4ccc(CN5CCN(CCN6CCOCC6)CC5)cc4)s3)nc12 [TCMDC-133930] | 30.2
17 | O=C(C=Cc1ccc(Cl)c(Cl)c1)NCCCCCN1CCCC(CCCNC(=O)c2sc3ccccc3c2Cl)C1 (stereo not shown) [TCMDC-139579] | 100.9
18 | OCC1CCN(Cc2cccc(-c3cccc(-c4nc5ccc(C(F)(F)F)cc5[nH]4)c3)c2)CC1 [TCMDC-133129] | 41.06
19 | CCCCC1(NC(=O)[C@H](CC(C)C)Nc2ccc(C#N)c3ccccc23)CCCCC1 [TCMDC-136624] | -52.31
20 | Cc1ccc(OCCCCON2C(N)=NC(N)=NC2(C)C)cc1C [TCMDC-131655] | 1.03
21 | CCc1cccc(NC(=O)/C=C/c2ccc3c(c2)CN(C)CC3)c1 [TCMDC-139241] | 27.65
22 | COc1ccc(C2=CCN(c3ccc(Cl)c(Cl)c3)C2=O)cc1OCCN1CCCCC1 [TCMDC-138795] | 24.05
23 | COc1ccc(C2C(C(=O)Nc3cc(C)ccc3OC)c3ccccc3C(=O)N2C)cc1 (stereo not drawn) [TCMDC-123595] | 25.42

Row | Compound | % Inhibition [%]
24 | COc1ccc2nccc([C@@H](O)CN3CCC(NC(=O)/C=C/c4ccc(F)c5ccccc45)CC3)c2c1 [TCMDC-141105] | -9.775
25 | COc1cccc(-c2ccc(C(=O)NC3CCN(Cc4ccc(C(C)(C)C)cc4)CC3)s2)c1 [TCMDC-134353] | -20.06
26 | COc1ccccc1CNC(=O)c1cc(C2CC2)nc2c1cnn2C(C)C [TCMDC-125250] | 49.1
27 | O=C(O)/C=C/c1cccc(F)c1F [TCMDC-124298] | -5.397
28 | O=C(/C=C/c1ccc(-c2nc3cc(F)c(F)cc3[nH]2)cc1)NCc1ccc(Cl)c(Cl)c1 [TCMDC-140462] | 80.74
29 | O=C(/C=C/c1ccc(Cl)c(Cl)c1)NCCCCCN1CCCC(CNS(=O)(=O)c2cccc(C(F)(F)F)c2)C1 (stereo not shown) [TCMDC-139597] | 100.9
30 | OC(CNCc1cccc(Oc2ccc(Cl)cc2)c1)c1cc(C(F)(F)F)cc(C(F)(F)F)c1 (stereo not drawn) [TCMDC-140302] | 49.58
31 | COc1cc(-n2c(CN3CCCC3)nc3cc(-c4ccc(Cl)cc4)sc3c2=O)ccc1OCCN1CCCC1 [TCMDC-135298] | 36.8
32 | O=S(=O)(Nc1ccc(CCN2CCC(N3CCCCC3)CC2)cc1)c1ccc(Cl)cc1 [TCMDC-134078] | 45.94
33 | CN(C)CC1CCCN1Cc1ccccc1-c1cnn(C)c(=O)c1Oc1ccccc1F (stereo not shown) [TCMDC-135099] | 9.933
34 | N#Cc1cccc(CN2CCCN(Cc3ccc(C(=O)Nc4ccc(Cl)cc4)cc3)CC2)c1 [TCMDC-136403] | 58.71
35 | CN(C)Cc1cccc(-c2ccc(NC(=O)c3ccc4c(=O)n(Cc5ccoc5)cnc4c3)cc2)c1 [TCMDC-132369] | 14.65
36 | N#Cc1cccc(NC(=O)Nc2ccc(-c3csc(-c4nc5ccccc5[nH]4)c3)cc2)c1 [TCMDC-133188] | 30.15
37 | Fc1ccc2nc(-c3ccc(-c4ccc(CNCc5ccccc5)cc4)cc3)[nH]c2c1 [TCMDC-132706] | -8.739
38 | Cc1ccccc1C1CCN(C2CCC(NC(=O)c3ccc(-c4ccccc4)s3)CC2)CC1 (stereo not drawn) [TCMDC-134113] | -48.7
39 | c1ccc(-c2ccc(CNCCCNc3nc4ccccc4[nH]3)cc2)cc1 [TCMDC-136061] | 54.24
40 | O=C(NC1CCN(Cc2cccc(C(F)(F)F)c2)CC1)c1ccc(-c2cccc(C(F)(F)F)c2)s1 [TCMDC-134363] | 23.99
41 | Cc1ccc(OC2CCN(c3ccc(C(=O)NC4CC4)cn3)CC2)cc1 [TCMDC-134059] | 7.555
42 | O=S(=O)(NCCN1CCCC1)c1cccc(-c2ccc(CNCc3ccsc3)cc2)c1 [TCMDC-132290] | 92.71
43 | CCOc1cc(CC)ccc1C1CCN(CCN2CCC(NC(=O)c3ccc(-c4ccc(C(C)=O)cc4)cc3)CC2)CC1 [TCMDC-138882] | -11.21
44 | COc1ccc(CCNCCCCCCNCCc2ccc(-c3ccccc3)cc2)cc1OC [TCMDC-131267] | 96.14
45 | COc1ccc2ncc(F)c(CCN3CCC(NCc4cc(Br)c5c(c4)OCCO5)CC3)c2n1 [TCMDC-136211] | 30.05
46 | Nc1ncc(-c2ccc(Cl)c(Cl)c2)c(N)n1 [TCMDC-138994] | 6.577

Row | Compound | % Inhibition [%]
47 | Cc1cc(NC2CCN(CC3CCCCC3)CC2)nc(Nc2ccccc2Cl)n1 [TCMDC-137017] | -7.805
48 | CC1CCC(NCc2c(O)ccc3ccccc23)CC1 (stereo not shown) [TCMDC-137602] | -21.28
49 | O=C(/C=C/c1ccc(Cl)c(Cl)c1)NCCCCCN1CCC(NC(=O)Nc2ccc([N+](=O)[O-])cc2)CC1 [TCMDC-135719] | -1.594
50 | Cc1cc(CN2CC[C@H](NC(=O)c3ccc(Cl)c(Cl)c3)C2)ccc1OC1CCN(C)C1 (stereo partly drawn) [TCMDC-140281] | 32.63
51 | CCCc1cc(Cc2cnc(N)nc2N)cc(CCC)c1OCCCCC(=O)O [TCMDC-137293] | -0.4294
52 | Clc1cccc(CNC2CCN(CC3CCCCC3)CC2)c1 [TCMDC-141659] | 7.676
53 | CC(C)CNCc1cccc(-c2cccc(CN(CCN(C)C)C(=O)Nc3ccccc3)c2)c1 [TCMDC-140592] | 108.6
54 | CC(C)CN(c1nc(C(=O)NNC(=O)[C@H](CC2CC2)NC(=O)c2cc3cc(OCCN4CCCCC4)ccc3o2)cs1)C1CC1 [TCMDC-139232] | 55.6
55 | O=C(NC(=O)c1ccccc1O)c1ccccc1O [TCMDC-125868] | 4.896
56 | CN(C)c1ccc(-c2ccc(C(=O)NC3CCN(Cc4ccccc4)CC3)s2)cc1 [TCMDC-134367] | 44.5
57 | Nc1nc(N)c2cc(Cc3ccccc3Cl)cnc2n1 [TCMDC-137918] | -87.91
58 | Cc1cccc(C(=O)NCCCN2CCC(NC(=O)/C=C/c3ccc(Cl)c(Cl)c3)CC2)c1 [TCMDC-133355] | -67.88
59 | CCc1c(C(=O)NC2CCC(N3CCC(c4ccccc4C)CC3)CC2)[nH]c2ccc(OC)cc12 (stereo not drawn) [TCMDC-133531] | -38.07
60 | COc1ccc(C(=O)CCC(=O)N(Cc2ccc(-c3ccc(CNCc4cccnc4)cn3)cc2)C2CCN(Cc3ccccc3)CC2)cc1F [TCMDC-141504] | 91.04
61 | CC(C)(C)C/C=C\c1ccc(C(=O)NCC2CC2)cc1 [TCMDC-138516] | 17.43
62 | Oc1ccc(-c2nc3c4cc(I)ccc4c4ccc(I)cc4c3[nH]2)cc1 [TCMDC-124199] | -25
63 | O=C(NC1CC1)c1ccc(Cn2c(SCc3cccc(Cl)c3)nc3ccccc3c2=O)cc1 [TCMDC-123576] | 23.52
64 | O=C(Nc1cccc(-c2ccc(CN3CCC(O)CC3)cc2)c1)c1cccc(Cl)c1 [TCMDC-132645] | -15.01
65 | O=C(/C=C/c1ccc(Cl)c(Cl)c1)NCCCCCN1CC[C@H](NC(=O)Nc2ccc(Oc3ccccc3)cc2)C1 [TCMDC-139512] | 98.95
66 | CC(C)c1ccc(NC(=O)c2cccc(CN3CCCN(Cc4cccc(O)c4)CC3)c2)cc1 [TCMDC-135976] | -1.635
67 | CCCCCCNC(=O)C1Cc2c([nH]c3ccc(C)cc23)C2(CCN(Cc3ccccc3)CC2)N1 (stereo not shown) [TCMDC-141091] | 29.77

Reference: paper PMC4552634, “A New Set of Chemical Starting Points with Plasmodium falciparum Transmission-Blocking Potential for Antimalarial Drug Discovery” (PLoS ONE, 2015)
